{"source": "PubChem BioAssay (Tox21)", "note": "“And” between values parts separate entries of the source, which are not always exact repeats. Equal entries are not always repeated. Inconclusive results are not listed. A call without a number means that no potency is given here. Some compounds were tested as several samples or in several runs, with calls that do not always agree. The source made the active and inactive calls. Calls come from the whole dose curve; as a rule, active = well fitted curve in the direction sought with a large enough effect in the repeat runs; inconclusive = weak or mixed curves; inactive = no such curve, though single readings can be large; an effect the other way counts as inactive or inconclusive.", "data": [{"experiment": "A CellTox Green Cytotoxicity Assay to monitor cytotoxicity in HepG2 cells - 16 hour (AID 1224876); note: nearly all actives have a fitted effect of over 45% in size; note: potency is the fitted concentration of half-maximal effect", "details": "CellTox Green fluorescence; series mostly up to 76.8 µM; cytotoxicity increase: at the top concentration", "outline": "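Using 1536-well format, dye-containing HepG2 suspension was seeded, allowed 5 h at 37 C/5% CO2, dosed by pintool with compounds, positive and negative controls, and imaged for fluorescence across 40 h.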", "values": [{"smiles": "CCOc1ccccc1C(N)=O", "Potency": "inactive"}, {"smiles": "C/C=C/c1ccc(OCC)c(O)c1", "Potency": "inactive"}, {"smiles": "Nc1nc(=S)c2[nH]cnc2[nH]1", "Potency": "inactive"}, {"smiles": "O=c1n(CC2CO2)c(=O)n(CC2CO2)c(=O)n1CC1CO1", "note": "(stereo unspecified)", "Potency": "inactive"}, {"smiles": "CCc1ccc(C(c2ccc(CC)cc2)C(Cl)Cl)cc1", "cytotoxicity increase": "12.5% (inactive)"}, {"smiles": "CCC[C@H](N[C@@H](C)C(=O)N1[C@H](C(=O)O)C[C@@H]2CCCC[C@@H]21)C(=O)OCC", "Potency": "inactive"}, {"smiles": "O=C1Nc2ccccc2C1(c1ccc(O)cc1)c1ccc(O)cc1", "Potency": "inactive"}, {"smiles": "CC[C@]1(O)C[C@@H]2CN(CCc3c([nH]c4ccccc34)[C@@](C(=O)OC)(c3cc4c(cc3OC)N(C)[C@H]3[C@@](O)(C(=O)OC)[C@H](OC(C)=O)[C@]5(CC)C=CCN6CC[C@]43[C@@H]65)C2)C1", "Potency": "inactive"}, {"smiles": "CCCCCCC(O)CCCCCCCCCCC(=O)O", "note": "(stereo unspecified)", "cytotoxicity increase": "-0.918% (inactive)"}, {"smiles": "CCN(CC)c1ccc2c(C)cc(=O)oc2c1", "Potency": "inactive"}, {"smiles": "NCCO", "Potency": "inactive"}, {"smiles": "CC(=O)OCCOCCOCCOC(C)=O", "Potency": "inactive"}, {"smiles": "O=C(O)c1cccc(C(=O)O)c1", "Potency": "inactive"}, {"smiles": "C=C(C)C1CC=C(C)C(OC(C)=O)C1", "note": "(stereo unspecified)", "Potency": "inactive"}, {"smiles": "O=C(Oc1ccccc1)c1ccccc1O", "cytotoxicity increase": "20.4% (inactive)"}, {"smiles": "CCC(=O)/C=C/C1C(C)=CCCC1(C)C", "note": "(stereo unspecified)", "cytotoxicity increase": "7.56% (inactive)"}, {"smiles": "CC(C)(C)NC(=O)[C@@H]1CN(Cc2cccnc2)CCN1C[C@@H](O)C[C@@H](Cc1ccccc1)C(=O)N[C@H]1c2ccccc2C[C@H]1O", "Potency": "inactive"}, {"smiles": "COC(=O)/C=C/c1ccccc1", "Potency": "inactive"}, {"smiles": "CC(C)(C)NCC(O)c1cc(O)cc(O)c1", "note": "(stereo unspecified)", "cytotoxicity increase": "-15.3% [at 35.3 µM] (inactive)"}, {"smiles": "Cc1ccnc2c1NC(=O)c1cccnc1N2C1CC1", "Potency": "inactive"}, {"smiles": "NC(=Nc1ccccc1)Nc1ccccc1", "Potency": "inactive"}, {"smiles": "CC(=O)OCC1=C(C(=O)O)N2C(=O)[C@@H](NC(=O)Cc3cccs3)[C@H]2SC1", "cytotoxicity increase": "-6.2% [at 35.3 µM] (inactive)"}, {"smiles": "COC(=O)c1cccc(C(=O)OC)c1", "Potency": "inactive and 38.9 µM (active)"}, {"smiles": "Cc1cccc(O)c1C", "cytotoxicity increase": "3.4% (inactive)"}, {"smiles": "CC(=O)Nc1ccc(C(=O)CCl)cc1", "Potency": "inactive"}, {"smiles": "OCCN1CCNCC1", "Potency": "inactive"}, {"smiles": "[Cl][In]([Cl])[Cl]", "cytotoxicity increase": "-23.8% (inactive)"}, {"smiles": "O", "Potency": "inactive"}, {"smiles": "C=C(C)C(=O)O", "Potency": "inactive"}, {"smiles": "O=C(Cl)c1cccc(C(=O)Cl)c1", "Potency": "inactive"}, {"smiles": "CC(=O)C1=C(C)[C@@H]2C[C@@]3(C1)[C@H](C)CC[C@H]3C2(C)C", "Potency": "inactive"}, {"smiles": "C#CC(C)(CC)OC(=O)c1ccccc1C(=O)O", "note": "(stereo unspecified)", "cytotoxicity increase": "2.38% [at 35.3 µM] (inactive)"}, {"smiles": "CCCCOCCOC(=O)c1ccccc1C(=O)OCCOCCCC", "Potency": "inactive"}, {"smiles": "O=C(O)CP(=O)(O)O", "cytotoxicity increase": "0.667% [at 35.3 µM] (inactive)"}, {"smiles": "c1ccc2cc3c(ccc4ccccc43)cc2c1", "Potency": "inactive"}, {"smiles": "O=C(O)c1cn(-c2ccc(F)cc2)c2cc(N3CCNCC3)c(F)cc2c1=O", "Potency": "inactive"}, {"smiles": "CC(=O)O[C@]1(C(C)=O)CC[C@H]2[C@@H]3C[C@H](C)C4=CC(=O)CC[C@]4(C)[C@H]3CC[C@@]21C", "cytotoxicity increase": "-17.5% (inactive)"}, {"smiles": "CCCN[C@H]1CCc2nc(N)sc2C1", "Potency": "inactive"}]}, {"experiment": "qHTS RealTime-Glo MT Cell Viability Assay in HepG2 cells - 32 hour (AID 1224877); note: nearly all actives have a fitted effect of over 55% in size", "details": "RealTime-Glo luminescence; series mostly up to 76.8 µM; activity change, negative = cytotoxic: at the top concentration", "outline": "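Compound treatment began 5 h after plating HepG2 cells (600/well) with NanoLuc luciferase and prosubstrate. Plates stayed at 37 C for 40 h; luminescence was captured at six time points, 0 h through 40 h.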", "values": [{"smiles": "CCOc1ccccc1C(N)=O", "Potency": "inactive"}, {"smiles": "C/C=C/c1ccc(OCC)c(O)c1", "Potency": "inactive"}, {"smiles": "Nc1nc(=S)c2[nH]cnc2[nH]1", "Potency": "inactive"}, {"smiles": "O=c1n(CC2CO2)c(=O)n(CC2CO2)c(=O)n1CC1CO1", "note": "(stereo unspecified)", "Potency": "inactive"}, {"smiles": "CCc1ccc(C(c2ccc(CC)cc2)C(Cl)Cl)cc1", "Potency": "inactive"}, {"smiles": "CCC[C@H](N[C@@H](C)C(=O)N1[C@H](C(=O)O)C[C@@H]2CCCC[C@@H]21)C(=O)OCC", "Potency": "inactive"}, {"smiles": "CCCCCCC(O)CCCCCCCCCCC(=O)O", "note": "(stereo unspecified)", "Potency": "inactive"}, {"smiles": "CCN(CC)c1ccc2c(C)cc(=O)oc2c1", "Potency": "inactive"}, {"smiles": "NCCO", "Potency": "inactive"}, {"smiles": "CC(=O)OCCOCCOCCOC(C)=O", "Potency": "inactive"}, {"smiles": "O=C(O)c1cccc(C(=O)O)c1", "Potency": "inactive"}, {"smiles": "C=C(C)C1CC=C(C)C(OC(C)=O)C1", "note": "(stereo unspecified)", "Potency": "inactive"}, {"smiles": "CC(C)(C)NC(=O)[C@@H]1CN(Cc2cccnc2)CCN1C[C@@H](O)C[C@@H](Cc1ccccc1)C(=O)N[C@H]1c2ccccc2C[C@H]1O", "Potency": "inactive"}]}]}
